Active and inactive are the calls of the source.

These results are taken from PubChem BioAssay.

Test [1] can be described thus: binders of probe aFSTL3 on microarray, primary screen, stem cell growth factor project, biochemical, small-molecule microarray, fluorescence 635/667 (AID 1064).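 Note: measures binding of the biotinylated anti-FSTL3 antibody to printed compounds.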 As to conditions: higher = more signal.
Test [2] in a line: binders from COS7 lysate, DM2A8 probe, primary screen, torsin A project, cell lysate, small-molecule microarray, fluorescence 635/667 (AID 1065). The note with it: higher = more signal, COS7 lysate expressing mutant human TOR1A.
The nature of test [3]: binders of probe aFGF2 on microarray, primary screen, stem cell growth factor project, biochemical, small-molecule microarray, fluorescence 635/667 (AID 1067).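 Note: measures binding of biotinylated aFGF2 protein to printed compounds on slides; z-score merges feature fluorescence and signal-to-noise across triplicate slides.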 As to conditions: higher = more signal.
A short description of test [4]: binders of probe aFGF10 on microarray, primary screen, stem cell growth factor project, biochemical, small-molecule microarray, fluorescence 635/667 (AID 1071).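 Note: score merges 667 nm spot intensity and signal to noise from triplicate slides.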 The note with it: higher = more signal.
The target of test [5] is Neurogenic locus notch homolog protein 2 (Homo sapiens) (UniProt Q04721). In words: Notch2 binders on small-molecule microarrays, primary screen, biochemical, small-molecule microarray, 635 nm fluorescence, stem cell growth factors (AID 1073). As to conditions: Notch2 binding, higher = more signal.
Test [6] addresses Pro-neuregulin-1, membrane-bound isoform (Homo sapiens) (UniProt Q02297). In words: NRG1 binders on small-molecule microarrays, primary screen, psychiatric disease protein project, biochemical, small-molecule microarray, fluorescence 635/667 (AID 1075).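 Note: score combines 667 nm spot fluorescence with signal to noise.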 As to conditions: NRG1 binding, 635 nm fluorescence, higher = more signal.
The test system of test [7] is Neuregulin-1 EGF-like domain. Description: binders of neuregulin-1 EGF-like domain, primary screen, biochemical, small-molecule microarray, 635 nm fluorescence (AID 1081).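 Note: binding of the protein to compounds printed on small-molecule microarray slides.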 As to conditions: small-molecule microarray binding, higher = more signal.
A short description of test [8]: FRG1 promoter luciferase signal modulators, primary screen, FRG1 inhibition for FSHD, cell-based, C2C12 myotubes, firefly/Renilla luciferase, luminescence (AID 1084). The note with it: higher = more signal, called active from +8 up or from −8 down.
A short description of test [9]: binders of probe aFST on microarray, primary screen, stem cell growth factor project, biochemical, small-molecule microarray, fluorescence 635/667 (AID 1086).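 Note: score merges 667 nm fluorescence with signal-to-noise of each printed compound spot.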 The note with it: higher = more signal.
Test [10] can be described thus: binders of probe aHhip on microarray, primary screen, stem cell growth factor project, biochemical, small-molecule microarray, fluorescence 635/667 (AID 1087).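 Note: score merges spot fluorescence at 667nm with spot signal to noise ratio.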 As to conditions: higher = more signal.
Test [11] relates to PRMT1 (protein arginine N-methyltransferase 1). Description: PRMT1 binders on small-molecule microarrays, primary screen, biochemical, small-molecule microarray, 635 nm fluorescence (AID 1088).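 Note: binding of Prmt1 protein to compounds spotted on small-molecule microarray slides.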 The note with it: small-molecule microarray binding, higher = more signal.
A short description of test [12]: yeast growth modulation, basal conditions, primary screen, YJM789 clinical isolate, OD600, 24 h (AID 1089).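 Note: growth of clinical yeast isolate S. cerevisiae YJM 789 seeded 1000 cells per well; test concentration not given here.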 The note with it: S. cerevisiae YJM789 growth, higher = more signal, called active from +8 up or from −8 down.
Test [13] can be described thus: fission yeast growth modulation, primary screen, strain 972, OD600, 24 h, no modulator (AID 1090).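 Note: basal condition with compound alone and no growth modifier present; test concentration not given here.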 The note with it: S. pombe 972 growth, higher = more signal, called active from +8 up or from −8 down.
The nature of test [14]: S. cerevisiae growth modulation with rapamycin, primary screen, strain BY4716, OD600, 96 h (AID 1091). Note: test concentration not given here. The note with it: higher = more signal, called active from +8 up or from −8 down.
Test [15] has as its target Torsin-1A-interacting protein 2 (Homo sapiens) (UniProt Q8NFQ8). Description: LULL1 binders on small-molecule microarray, primary screen, cell lysate, human LULL1 lysate, 635/667 nm fluorescence (AID 1092).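 Note: probe is lysate of COS7 cells overexpressing human LULL1; score merges per-feature 667 nm fluorescence with signal-to-noise.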 As to conditions: hLULL1 lysate binding, 635 nm fluorescence, higher = more signal.
Test [16] is described as follows: E. coli growth modulation, two-sided OD650, primary screen, E. coli filamentation project, strain DRC41, 24 h (AID 1093).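 Note: MC1000 strain lacking acrAB efflux and sulA so SOS filamentation is blocked; test concentration not given here.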 The note with it: OD650, 24 h, higher = more signal, called active from +8 up or from −8 down.
A short description of test [17]: small-molecule microarray binders of probe aLefty2, primary screen, biochemical, biotinylated probe, 635/667 nm fluorescence (AID 1094).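 Note: score merges spot fluorescence near 667 nm with spot signal-to-noise ratio.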 The note with it: higher = more signal.
The test system of test [18] is Noggin (protein binding on small-molecule microarray). In words: Noggin binders on small-molecule microarray, primary screen, biochemical, 635/667 nm fluorescence (AID 1095).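 Note: score merges 667 nm feature fluorescence with signal to noise over triplicate slides.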 As to conditions: 635 nm fluorescence, higher = more signal.
Test [19] concerns the target Neurogenic locus notch homolog protein 3 (Homo sapiens) (UniProt Q9UM47). In words: NOTCH3 binders on small-molecule microarray, primary screen, biochemical, 635/667 nm fluorescence (AID 1096). The note with it: NOTCH3 binding, 635 nm fluorescence, higher = more signal.
The nature of test [20]: small-molecule microarray binders of probe aEGFR, primary screen, biochemical, biotinylated probe, 635/667 nm fluorescence (AID 1097).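 Note: probe is a biotinylated anti-EGFR antibody binding compounds printed on slides; score combines fluorescence near 667 nm and signal to noise of each spot.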 As to conditions: higher = more signal.

Pro-neuregulin-1, membrane-bound isoform (Homo sapiens), sequence (Q02297 whole entry, looked up, the tested form may be a part, canonical isoform): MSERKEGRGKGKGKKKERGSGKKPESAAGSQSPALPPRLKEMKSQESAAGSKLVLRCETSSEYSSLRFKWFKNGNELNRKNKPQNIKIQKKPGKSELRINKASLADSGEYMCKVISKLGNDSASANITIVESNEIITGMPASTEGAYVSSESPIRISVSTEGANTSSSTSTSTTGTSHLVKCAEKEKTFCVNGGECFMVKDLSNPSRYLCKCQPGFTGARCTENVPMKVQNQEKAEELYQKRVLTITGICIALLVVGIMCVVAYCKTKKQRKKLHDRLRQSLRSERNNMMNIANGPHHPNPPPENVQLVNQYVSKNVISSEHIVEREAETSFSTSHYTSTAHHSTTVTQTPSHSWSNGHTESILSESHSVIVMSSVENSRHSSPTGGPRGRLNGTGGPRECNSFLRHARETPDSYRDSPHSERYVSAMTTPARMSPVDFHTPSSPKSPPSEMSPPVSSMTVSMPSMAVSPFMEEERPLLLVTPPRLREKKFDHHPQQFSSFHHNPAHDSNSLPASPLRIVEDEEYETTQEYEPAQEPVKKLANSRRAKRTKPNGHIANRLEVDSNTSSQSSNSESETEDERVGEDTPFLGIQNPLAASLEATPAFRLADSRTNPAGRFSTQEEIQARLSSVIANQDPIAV
Neurogenic locus notch homolog protein 3 (Homo sapiens), sequence (Q9UM47 whole entry, looked up): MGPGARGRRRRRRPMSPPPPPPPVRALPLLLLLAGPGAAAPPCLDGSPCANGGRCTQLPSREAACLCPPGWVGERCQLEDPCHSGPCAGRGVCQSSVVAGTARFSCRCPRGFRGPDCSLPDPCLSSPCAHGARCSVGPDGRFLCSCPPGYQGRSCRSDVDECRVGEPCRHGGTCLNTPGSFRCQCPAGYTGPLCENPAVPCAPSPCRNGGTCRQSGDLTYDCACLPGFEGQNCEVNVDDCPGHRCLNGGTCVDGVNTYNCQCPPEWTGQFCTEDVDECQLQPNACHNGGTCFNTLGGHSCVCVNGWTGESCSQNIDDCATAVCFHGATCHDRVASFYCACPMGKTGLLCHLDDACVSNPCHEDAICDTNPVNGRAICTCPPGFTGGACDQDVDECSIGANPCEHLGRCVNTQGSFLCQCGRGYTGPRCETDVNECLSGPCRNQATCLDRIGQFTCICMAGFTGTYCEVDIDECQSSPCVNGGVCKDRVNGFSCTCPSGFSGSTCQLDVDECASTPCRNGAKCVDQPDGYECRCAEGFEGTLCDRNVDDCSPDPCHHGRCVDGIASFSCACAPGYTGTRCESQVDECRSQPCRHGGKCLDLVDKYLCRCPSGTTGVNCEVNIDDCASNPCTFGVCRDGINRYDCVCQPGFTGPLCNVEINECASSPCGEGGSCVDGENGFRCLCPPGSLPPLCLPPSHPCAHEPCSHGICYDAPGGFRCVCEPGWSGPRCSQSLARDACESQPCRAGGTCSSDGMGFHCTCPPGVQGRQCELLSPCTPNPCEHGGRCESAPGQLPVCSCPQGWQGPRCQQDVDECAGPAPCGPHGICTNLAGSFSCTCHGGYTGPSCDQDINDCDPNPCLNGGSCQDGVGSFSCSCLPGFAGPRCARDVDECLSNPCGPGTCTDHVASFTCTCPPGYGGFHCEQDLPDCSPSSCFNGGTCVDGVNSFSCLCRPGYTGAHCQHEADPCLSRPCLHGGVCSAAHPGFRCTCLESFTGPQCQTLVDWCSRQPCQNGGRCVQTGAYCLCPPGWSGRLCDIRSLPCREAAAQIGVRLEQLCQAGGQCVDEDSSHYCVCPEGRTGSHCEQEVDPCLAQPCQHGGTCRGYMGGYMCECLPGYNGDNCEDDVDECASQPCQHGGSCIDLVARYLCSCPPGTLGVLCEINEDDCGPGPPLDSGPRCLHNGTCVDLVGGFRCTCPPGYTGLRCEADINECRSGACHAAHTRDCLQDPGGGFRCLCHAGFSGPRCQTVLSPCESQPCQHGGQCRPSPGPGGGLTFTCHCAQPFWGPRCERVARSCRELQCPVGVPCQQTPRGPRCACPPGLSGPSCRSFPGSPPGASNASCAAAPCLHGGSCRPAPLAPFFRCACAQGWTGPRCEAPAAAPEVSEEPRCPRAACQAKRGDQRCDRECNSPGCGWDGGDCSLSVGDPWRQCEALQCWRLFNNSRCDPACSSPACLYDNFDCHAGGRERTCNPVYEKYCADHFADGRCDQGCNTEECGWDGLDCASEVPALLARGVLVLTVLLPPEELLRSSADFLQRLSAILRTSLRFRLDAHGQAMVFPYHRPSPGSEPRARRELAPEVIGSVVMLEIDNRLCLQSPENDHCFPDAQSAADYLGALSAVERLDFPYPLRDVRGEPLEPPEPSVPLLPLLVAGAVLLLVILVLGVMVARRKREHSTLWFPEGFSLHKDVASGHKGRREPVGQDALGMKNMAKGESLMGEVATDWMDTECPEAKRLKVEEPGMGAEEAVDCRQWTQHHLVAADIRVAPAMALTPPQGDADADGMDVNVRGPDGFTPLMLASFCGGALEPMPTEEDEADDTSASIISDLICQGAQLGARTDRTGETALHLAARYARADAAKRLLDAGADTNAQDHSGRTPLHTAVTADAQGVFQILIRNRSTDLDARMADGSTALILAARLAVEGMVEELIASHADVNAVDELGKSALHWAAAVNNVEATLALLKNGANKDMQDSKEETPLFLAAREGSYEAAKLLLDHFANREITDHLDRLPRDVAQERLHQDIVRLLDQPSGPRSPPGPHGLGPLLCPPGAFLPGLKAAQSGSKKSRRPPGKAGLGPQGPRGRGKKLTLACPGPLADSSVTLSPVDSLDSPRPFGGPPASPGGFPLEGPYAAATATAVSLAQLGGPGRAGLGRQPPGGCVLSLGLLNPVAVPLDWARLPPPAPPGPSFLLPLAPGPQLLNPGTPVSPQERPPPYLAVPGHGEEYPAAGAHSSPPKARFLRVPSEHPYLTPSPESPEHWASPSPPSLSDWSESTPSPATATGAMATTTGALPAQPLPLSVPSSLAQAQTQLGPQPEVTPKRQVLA
Torsin-1A-interacting protein 2 (Homo sapiens), sequence (Q8NFQ8 whole entry, looked up): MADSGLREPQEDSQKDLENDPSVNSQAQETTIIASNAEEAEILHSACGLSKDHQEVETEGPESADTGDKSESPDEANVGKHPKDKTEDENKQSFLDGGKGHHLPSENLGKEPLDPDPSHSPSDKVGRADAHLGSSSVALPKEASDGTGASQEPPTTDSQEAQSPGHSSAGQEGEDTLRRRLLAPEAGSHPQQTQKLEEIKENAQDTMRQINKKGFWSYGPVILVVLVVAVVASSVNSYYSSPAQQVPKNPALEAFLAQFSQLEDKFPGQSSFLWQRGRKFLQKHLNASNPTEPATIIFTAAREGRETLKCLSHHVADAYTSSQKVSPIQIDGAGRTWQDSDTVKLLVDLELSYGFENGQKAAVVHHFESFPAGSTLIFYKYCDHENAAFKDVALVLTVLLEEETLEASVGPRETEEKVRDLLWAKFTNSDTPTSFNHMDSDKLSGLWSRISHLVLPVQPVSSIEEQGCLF

`COc1cccc([C@H]2Oc3ccc(OC)cc3C(=NOCC[C@@H]3C=C[C@H](OC(C)=O)[C@@H](COC(C)=O)O3)[C@@H]2O)c1`: the composite z-score was -0.478 in [1]; 0.459 in test [2]; -0.017 in test [3]; 0.577 in [4]; 0.895 in test [5]; 1.28 in test [6]. For the same compound, the composite z-score was 0.773 in test [7]; 0.366 in test [9]; -0.21 in test [10]; 0.829 in test [11]; 1 in test [15]; -0.0769 in test [17]. Further, the composite z-score was 0.475 in [18], 0.647 in [19] and 0.0281 in test [20]. For the same compound, the z-score in test [8] is 1.52 (inactive); in test [12], 0.243 (inactive); in test [13], 0.594 (inactive); in [14], 0.0357 (inactive); in test [16], 0.677 (inactive).

Consider `CC(C)=CCCC(C)=CCON=C1C[C@@H](O)[C@@H](O)[C@@H]2[C@@H]3C(=O)N([C@@H](C)c4ccccc4)C(=O)[C@@H]3CC[C@@H]12`, for which the composite z-score is -0.465 in test [1]; -0.0543 in [2]; -0.0493 in test [3]; 0.374 in [4]; 0.449 in [5]; 0.137 in [6]. The composite z-score in test [7] is 0.661; in [9], 0.11; in test [10], -0.249; in test [11], -0.744; in [15] it was 0.676; in test [17], -0.166. In addition, the composite z-score in [18] was 0.331; in test [19], 0.508; in test [20], -0.111. The z-score in test [8] is -0.366 (inactive); in test [12], -0.208 (inactive); in test [13] it was 0.301 (inactive); in test [14] it was -0.362 (inactive); in [16] it was 0.215 (inactive).

As for `COC(=O)CC=C[C@@H](C)[C@@H](C=NOC[C@@H](O)[C@H]1O[C@@H]2OC(C)(C)O[C@@H]2[C@H]1O)OC`, the composite z-score in test [1] is 0.354; in test [2] it was 0.937; in [3], -0.0996; in test [4] it was 0.197; in [5] it was 0.427; in test [6], -0.0348. Further, the composite z-score in test [7] was 0.205; in [9], -0.456; in test [10] it was 0.221; in [11], 0.297; in [15], 0.31; in test [17], -0.183. The composite z-score in test [18] was determined as 0.505; in test [19], 0.845; in [20] it was 0.0536. Moreover, the z-score in [8] is 0.195 (inactive); in test [12], 0.439 (inactive); in test [13], 0.429 (inactive); in test [14], 0.303 (inactive); in test [16], -0.125 (inactive).

Regarding `CC(=O)OC[C@H]1O[C@@H](ON=C(C)C)[C@H](OC(C)=O)[C@@H](OC(C)=O)[C@@H]1OC(C)=O`, the composite z-score in test [1] was -0.133; in test [2], 1.57; in test [3], -0.194; in test [4] it was -0.526; in [5] it was -0.105; in [6], -1.53. In addition, the composite z-score is -1.47 in [7]; 0.298 in [9]; -0.283 in test [10]; -0.312 in test [11]; -1.31 in test [15]; 0.089 in test [17]. The figures for the composite z-score in test [18], in test [19] and in [20] were 0.0419, -1.53 and -0.0393, respectively. In addition, the z-score in test [8] is 0.212 (inactive); in test [12], 0.559 (inactive); in test [13], -0.159 (inactive); in test [14] it was 0.196 (inactive); in test [16], -0.109 (inactive).

As to `CCO[C@H](c1cc(OC)cc([N+](=O)[O-])c1OC)[C@H](C)[C@@H](OC)[C@H](C)C=CCC(=O)OC`, the composite z-score in test [1] was 0.0456; in test [2], 0.32; in test [3] it was -0.0241; in test [4], -0.105; in test [5] it was 0.174; in test [6], 0.339. For the same compound, the composite z-score is 0.66 in test [7]; 0.414 in test [9]; -0.317 in test [10]; 0.836 in [11]; 0.945 in [15]; 0.0632 in test [17]. The composite z-score in [18] was -0.0645; in [19], 1.06; in test [20], -0.0069. Further, the z-score in test [8] is -0.0602 (inactive); in [12], 0.443 (inactive); in [13] it was -0.463 (inactive); in test [14], -0.604 (inactive); in test [16], -0.466 (inactive).
